Assay results: PubChem BioAssay (NCATS)
Results filed as inconclusive are left out. Values without a mark were called inactive. Active and inactive are the calls of the source. Calls come from the whole dose curve; as a rule, active = well fitted inhibition curve with a large enough effect; inconclusive = small, poorly fitted or top-dose-only effect; inactive = flat fitted curve, though single readings scatter.

Target: Calcium and integrin-binding protein 1 (Homo sapiens) (UniProt Q99828)
Test: Primary qHTS for Identification of Calcium Integrin Binding Protein 1 (CIB1) Competitor (AID 1508620);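 note: GST tagged CIB1 binding a fluorescein labelled alphaIIb integrin peptide tracer; top concentration of the series differs between compounds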
Conditions: CIB1-GST / FITC-alphaIIb peptide fluorescence polarization; series mostly up to 114 µM; activity change, negative = inhibition: at the top concentration
Outline: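 CIB1-GST (1 uM final) and compound incubated 15 min at room temperature before adding FITC-alphaIIb peptide tracer (100 nM final). Competition for binding read by fluorescence polarization (ex 480, em 540) after another 15 min at room temperature.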
% is set by controls: 0 for no effect and ±100 for the full control effect.

Chain of Calcium and integrin-binding protein 1 (Homo sapiens) (Q99828 whole entry, looked up): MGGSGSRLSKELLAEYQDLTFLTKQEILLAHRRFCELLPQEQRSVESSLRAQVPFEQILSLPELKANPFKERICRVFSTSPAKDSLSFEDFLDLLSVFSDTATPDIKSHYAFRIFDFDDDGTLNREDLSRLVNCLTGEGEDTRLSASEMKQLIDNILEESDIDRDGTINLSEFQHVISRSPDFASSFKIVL

SMILES | activity change, negative = inhibition | Potency
Cc1cccc(-n2cnc3cc(C(=O)N4CCC(c5ccccc5)CC4)ccc32)c1 | -9.9% | –
Cn1c2ccsc2c2cnn(Cc3ccc(F)cc3)c(=O)c21 | 0.241% | –
COc1ccc(NCc2ccc(O)c3ncccc23)nc1 | 20.3% | –
Cc1cn([C@H]2C[C@H](N[S+](=O)([O-])Cc3ccccc3)[C@@H](CO)O2)c(=O)[nH]c1=O | 2.77% | –
Cc1c(P(=S)(c2ccccc2)c2ccccc2)c2ccccc2n1CCCc1ccccc1 | 1.89% | –
CC1=C(C(=O)Nc2ccccc2Cl)C(c2ccccc2Br)N=C(Nc2nc3ccccc3o2)N1 (stereo not given) | -4.75% | –
COc1cccc(C2c3c(ncn(-c4ccncc4)c3=N)Oc3ccc4ccccc4c32)c1 (stereo not given) | 5.23% | –
N#Cc1c(-c2ccc(Br)cc2)no[n+]1[O-] | -6.07% | –
COc1cccc(CNc2ccc(S(=O)(=O)Nc3ncc(C)s3)cc2)c1O | – | inactive
S=C(Nc1cc(Cl)ccn1)N1CCN(c2cccc(Cl)c2Cl)CC1 | 2.26% | –
O=S(=O)(NCc1ccccc1F)c1ccc(O)c2ncccc12 | -5.9% | –
CN(C)c1cccc(-c2cc(N3CCC(C(N)=O)CC3)ncn2)c1 | 0.727% | –
O=[S+]([O-])(c1ccc2c(c1)OCCO2)N1CCN([S+](=O)([O-])c2ccccc2Br)CC1 | -1.82% | –
O=[S+]([O-])(Nc1ccccc1)c1ccc(NCc2cccc(C(F)(F)F)c2F)cc1 | -3.91% | –
CCNC(=O)c1ccc(-c2ccc3ncnc(NCc4nccs4)c3c2)o1 | -17.2% | –
COc1cc(O)c(C(CC(=O)N2CCC(Cc3ccccc3)CC2)c2ccc(OC)c(OC)c2)c(OC)c1 (stereo not given) | 4.43% [at 228 µM] | –
Cc1cc2c(s1)c1cnn(Cc3cc(F)cc(F)c3)c(=O)c1n2C | 9.99% | –
COc1ccc(COc2ccc(-c3nc4ccccc4[nH]3)cc2)cc1OC | 10.8% | –
Cc1cc2c(s1)c1cnn(Cc3cc(F)ccc3F)c(=O)c1n2C | -1.37% | –
CC(=O)Nc1sc2c(c1-c1cc3ccccc3s1)CCNC2 | 14.6% | –

SMILES | activity change, negative = inhibition | Potency
Cc1ccc(NS(=O)(=O)c2cccc(Cl)c2)cc1C | 6.33% | –
Cc1cccc(C)c1-n1c(SCC(=O)NCCCCCC(=O)O)nnc1-c1cccc([S+](=O)([O-])N2CCCC2)c1 | -2.74% | –
CC(C)(C)OC(=O)N1CCN(c2ccc(NCc3ncc(-c4ccc(C#N)cc4)o3)cc2)CC1 | -0.676% | –
CCOC(=O)c1ccc(-c2ccc3ncnc(NCCc4cnc[nH]4)c3c2)o1 | 5.47% | –
Cn1nnnc1Sc1ncnc2scc(-c3ccccc3Br)c12 | 2.41% | –
O=C1CN(S(=O)(=O)c2c(F)cccc2F)CCN1S(=O)(=O)c1ccc2c(c1)OCCO2 | 7.19% | –
Cc1cc2c(s1)c1cnn(Cc3c(F)ccc(F)c3F)c(=O)c1n2C | 4.36% | –
Cc1c(P(=S)(c2ccccc2)c2ccccc2)c2ccccc2n1C(=O)NCc1ccc(F)cc1 | 3.69% | –
COc1ccc(N2CCN(S(=O)(=O)c3ccc4c(c3)CC(=O)N4)CC2)cc1 | 3.12% [at 228 µM] | –
Cc1ccc(-c2ccc(=O)n(CC(=O)N(C)CCN(C)C)n2)cc1 | 2.97% | –
O=C1c2ccccc2NC(c2ccc(-c3ccc(-c4ccccc4)cc3)o2)N1O (stereo not given) | -12.7% | –
CCCCNC(=O)c1ccc2c(c1)ncn2-c1cccc(C)c1 | 2.37% | –
CC(=O)Nc1sc2c(c1-c1ccc3c(c1)OCO3)CCNC2 | 1.43% | –
COc1cc(O)c(C(CC(=O)N2CCCC(COc3ccc(F)cc3)C2)c2ccc3c(c2)OCO3)c(OC)c1 (stereo not given) | 1.23% [at 228 µM] | –
O=[S+]([O-])(c1ccc2c(c1)OCCO2)N1CCN([S+](=O)([O-])c2c(F)cc(F)cc2Br)CC1 | 4.34% | –
NC(=O)C1CCN(c2nc(-c3cccc(Cl)c3)cs2)CC1 | 1.55% | –
Cn1c2cc(C=O)sc2c2cnn(Cc3ccccc3F)c(=O)c21 | 2.22% | –
COc1cc(F)c(S(=O)(=O)N2CCCN(S(=O)(=O)c3ccc4c(c3)OCCO4)CC2)c(F)c1 | 0.418% | –
Cc1ccc(OCCn2c(CCNC(=O)c3ccc(Br)o3)nc3ccccc32)cc1 | -1.02% | –
Cc1noc(C)c1-c1ccc2ncnc(NCC3CCCCN3C)c2c1 (stereo not given) | -0.508% | –
